The values below come from PubChem BioAssay (NCI).

Common to all, as to assay: NCI-60 one-dose screen, 48 h (100 = growth as untreated, 0 = no growth, -100 = all killed)
Test [1] deals with HT29 colon. The note with it: 10 µM unless noted.
In test [2] the test system is SNB-75 CNS. The following applies: 10 µM unless noted.
Test [3] deals with SNB-19 CNS. The following applies: 10 µM unless noted.
In test [4] the test system is U251 CNS. The note with it: 10 µM unless noted.
In test [5] the test system is PC-3 prostate. The following applies: 10 µM unless noted.
Test [6] deals with UACC-62 melanoma. The note with it: 10 µM unless noted.
For test [7], the system named is LOX IMVI melanoma. The note with it: 10 µM unless noted.
Test [8] concerns SK-MEL-28 melanoma. The following applies: 10 µM.
Test [9] has as its system SK-MEL-2 melanoma. The note with it: 10 µM unless noted.
Test [10] relates to EKVX NSCLC. The following applies: 10 µM unless noted.
Test [11] relates to SN12C renal. The following applies: 10 µM unless noted.
The subject of test [12] is UO-31 renal. The following applies: 10 µM unless noted.
The subject of test [13] is TK-10 renal. The following applies: 10 µM unless noted.
Test [14] relates to ACHN renal. The following applies: 10 µM unless noted.
The test system of test [15] is CAKI-1 renal. The note with it: 10 µM unless noted.
Test [16] concerns A498 renal. The following applies: 10 µM unless noted.
In test [17] the test system is CCRF-CEM leukemia. The following applies: 10 µM unless noted.
For test [18], the system named is MOLT-4 leukemia. The note with it: 10 µM unless noted.
The test system of test [19] is SR leukemia. The note with it: 10 µM unless noted.

Structures are written as SMILES. Compounds without any hit were thinned out: in the full panel of roughly 83,000, 20% have a hit.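 A percent growth of 40 corresponds to 60% growth inhibition; 0 means no net growth; -100 means all cells died. Active threshold: below 10.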 Values without a mark were called inactive. Calls of active or inactive are those of the source.

With `Cc1nn(-c2nc3ccccc3[nH]2)c2c1C(c1ccc(OCC(N)=O)cc1)CC(=O)N2` (configuration not stated), the growth in test [1] was 109%; in test [2], 92.3%; in test [3], 103%; in [4], 110%; in test [5], 97.4%; in [6], 97.8%. For the same compound, the growth in test [7] is 109%; in test [8], 105%; in test [9], 107%; in test [10] it was 96.9%; in test [11] it was 101%; in test [12] it was 81.9%. Further, the growth in [13] is 114%; in test [14], 102%; in test [15] it was 89.5%; in [16] it was 79.1%; in [17], 22.5%; in test [18], -20.1% (active). Besides, the growth in [19] was 117%.

As to `COc1ccc(-c2c(-c3ccc(OC)c(O)c3)cnc3ncnn23)cc1`, the growth in [1] was 108%; in test [2] it was 99.6%; in test [3] it was 102%; in test [4], 102%; in test [5], 105%; in test [6], 99%. In addition, the growth is 99.8% in test [7]; 114% in [8]; 107% in test [9]; 98.1% in [10]; 105% in [11]; 94.1% in test [12]. Besides, the growth is 98% in test [13]; 105% in [14]; 95.1% in [15]; 91.9% in test [16]; 102% in test [17]; 100% in test [18]. Further, the growth in [19] was 109%.

Regarding `O=C(Nc1ccc(F)cc1F)c1cc(I)ccc1O`, the growth in test [1] is 76.6%; in test [2], -2.44% (active); in test [3], 16.8%; in test [4] it was 4.06% (active); in test [5], 5.01% (active); in test [6], 9.89% (active). The growth in test [7] was 13.4%; in [8], 23.8%; in [9], -15.8% (active); in [10], 55.8%; in [11] it was 8.12% (active); in [12] it was 2.51% (active). In addition, the growth in test [13] was 23.1%; in test [14], 11%; in [15], -17.5% (active); in test [16], -33.2% (active); in [17], 14.1%; in test [18] it was 7.29% (active).

For `CC(C)CCOc1ccc(-c2n[nH]c(C(F)(F)F)c2-c2cncc(C#N)c2)c(O)c1`, the growth in test [1] was 48.9%; in test [2], 30.1%; in test [3], 13.1%; in test [4], 2.85% (active); in [5] it was 1.74% (active); in test [6], 17.5%. Moreover, the growth in [7] is 5.15% (active); in test [8], 33.7%; in test [9], -13.8% (active); in test [10], 3.52% (active); in [11], 3.81% (active); in [12], 3.89% (active). The growth in test [13] was 11.4%; in test [14], 8.84% (active); in test [15], 9.47% (active); in test [16], -25.5% (active); in [17] it was 6.67% (active); in [18], 23%. Also, in test [19], the growth is 33.7%.

On to `CCOC(=O)c1c2c(n3cccc(Cl)c13)C(=O)c1ncccc1C2=O`, for which the growth in test [1] was 69.3%; in test [2] it was 78.2%; in test [3], 45.9%; in [4], 36%; in test [5], 53%; in test [6], 55.9%. In addition, the growth was 27.3% in [7]; 87.5% in [8]; 103% in test [9]; 75.7% in [10]; 16.6% in [11]; 43.9% in test [12]. The growth is 75.6% in [13]; 26.4% in test [14]; 25.8% in test [15]; 79.3% in test [16]; 84.2% in test [17]; 58.3% in test [19].

`O=C(Nc1ccc(F)cc1F)c1cc(Cl)ccc1O`: the growth was 31.4% in test [1]; -8.57% (active) in [2]; 16.2% in test [3]; 3.34% (active) in test [4]; 6.06% (active) in test [5]; 7.39% (active) in test [6]. For the same compound, the growth in [7] was 14.5%; in [8], 25.3%; in test [9], -25.6% (active); in [10] it was 34.2%; in test [11], 2.94% (active); in test [12], -0.334% (active). Also, the growth in test [13] is 17.4%; in [14], 4.87% (active); in test [15] it was -14.7% (active); in test [16], -34.4% (active); in test [17] it was 15.4%; in test [18], 8.79% (active).

`O=c1oc2ccc(Cl)cc2c(=O)n1-c1cc(C(F)(F)F)cc(C(F)(F)F)c1`: the growth in [1] is 1.92% (active); in test [2] it was -36.2% (active); in test [3], 13.5%; in test [4] it was -15.2% (active); in test [5], 11.9%; in test [6] it was -34.7% (active). The growth in test [7] is -15.5% (active); in test [8], -18.9% (active); in test [9] it was -34.2% (active); in test [10], 5.27% (active); in test [11], 1.28% (active); in [12], 6.17% (active). For the same compound, the growth in [13] is 0.337% (active); in [14] it was 3.99% (active); in test [15], -24.7% (active); in [16], -68.8% (active); in test [17] it was 5.13% (active); in test [18], -16.9% (active).

On to `O=c1oc2ccc(Br)cc2c(=O)n1-c1ccc(Cl)cc1F`, for which the growth is 20.2% in [1]; -26.9% (active) in [2]; 17.7% in test [3]; 3.56% (active) in test [4]; -7.82% (active) in test [5]; -28.5% (active) in [6]. Besides, the growth in [7] is 8.91% (active); in [8], -0.768% (active); in test [9], -19.6% (active); in test [10] it was 9.06% (active); in [11], 1.42% (active); in test [12], 7.61% (active). For the same compound, the growth was 7.09% (active) in test [13]; 2.66% (active) in test [14]; -18.1% (active) in [15]; -69.8% (active) in [16]; 6.89% (active) in test [17]; -8.39% (active) in test [18].
